Test results taken from PubChem BioAssay AID493185 (National Center for Advancing Translational Sciences (NCATS), 2011).
Unmarked numbers belong to inactive results. The source made the active and inactive calls. Calls follow the shape of the dose curve; as a rule, active = well fitted activation curve with a large enough effect; inconclusive = small, poorly fitted or top-dose-only effect; inactive = no such curve, though single readings can be large or run the other way.
Potency is read from the fitted curve at half-maximal effect.

Test: Counterscreen for Identifying a Potential Treatment of Ataxia-Telangiectasia: Hit Validation; as to activation: 0% is about no effect
Conditions: cell-free AlphaLISA/AlphaScreen artifact counterscreen, PBS only, no cells; series mostly up to 76.9 µM; activation: at the top concentration
Procedure, shortened: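 Cell-free AlphaLISA counterscreen: compounds (up to 76.7 uM final) in PBS with detection mix of anti-pKAP1 and anti-KAP1 antibodies on donor/acceptor beads plus lysis buffer, incubated 6 hr at 25C before AlphaScreen read.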
For `CC1Cc2ccccc2N1C(=O)CSc1nnnn1-c1ccc2c(c1)OCCO2` (stereo not given), the “activation” value was 18.8%.
For `CC(Oc1ccccc1)C(=O)Nc1cccc(NC(=O)c2ccco2)c1` (stereo not given), the “activation” value was 14.3%.
For `C[C@H](NC(=O)OC(C)(C)C)C(=O)NCC1CCC(C(=O)N[C@@H](Cc2ccccc2)C(=O)O)CC1` (stereo not given in full), the “activation” value was -14.8%.
With `COc1ccc(-n2c(=S)[nH]c3ccccc3c2=S)cc1` the “activation” value was -17.2%.
For `O=C1NC(=Nc2ccccc2)CS1`, the “activation” value was -1.5%.
With `COc1ccc(C2/C=C\CN(S(=O)(=O)c3ccc4ccccc4c3)CC(=O)N2Cc2ccc(F)cc2)cc1` (stereo not given) the “activation” value was -14.6%.
With `CS(=O)(=O)c1ccc(-c2csc(-c3cccnc3)n2)cc1` the “activation” value was 8.27%.
For `O=C(O)CCC(=O)NN1C(=O)c2ccccc2NC1c1ccco1` (stereo not given), the “activation” value was -18%.
With `COC(=O)c1ccncc1C(=O)Nc1ccc(Oc2ncc(C(F)(F)F)cc2Cl)cc1` the “activation” value was -5.74%.
In the case of `O=C(Nc1ccc([N+](=O)[O-])cc1)c1cc2ccccc2nc1Cl`, the “activation” value is reported as -3.28%.
With `COc1cc(CCC(=O)OCC(=O)N2CCc3ccccc32)cc(OC)c1OC` the “activation” value was -0.752%.
In the case of `O=C(c1ccc(F)cc1)c1ccc(N2CCCCC2)cc1`, the “activation” value is reported as 9.02%.
In the case of `Cc1ccc(OCC(=O)N(Cc2cccs2)C2CCS(=O)(=O)C2)cc1C` (stereo not given), the “activation” value is reported as 0.752%.
In the case of `Cc1c(Cc2ccccc2)c(NCCCO)n2c(nc3ccccc32)c1C#N`, the “activation” value is reported as 24.8%.
In the case of `CC(=O)Nc1ccc(NC2=C(Cl)C(=O)c3ccccc3C2=O)cc1`, the “activation” value is reported as -32.3%.
In the case of `C/C=C\C=C/C(=O)Nc1cccc(C2=NOC3(C2)C[C@@H](C(N)=O)N(C(=O)COc2ccc(Cl)cc2)C3)c1` (stereo not given in full), the “activation” value is reported as -11.5%.
For `OC(CN1CCCCC1)Cn1c2ccc(Cl)cc2c2cc(Cl)ccc21` (stereo not given), the “activation” value was -8.2%.
For `CC12CCC(C(=O)NNc3ccc([N+](=O)[O-])cc3)(OC1=O)C2(C)C` (stereo not given), the “activation” value was 0%.
In the case of `COc1ccc(C2c3ccc(O)cc3Oc3ncn(CC(C)C)c(=N)c32)cc1` (stereo not given), the “activation” value is reported as -3.76%.
With `CCn1c2ccccc2c2c3ncc4cccn4c3ccc21` the Potency was 41.2 µM (active).
With `CCCCN(c1nc2ccccc2nc1Cl)S(=O)(=O)c1ccc(C)cc1` the “activation” value was -15.8%.
In the case of `CC(C)CC(=O)Nc1c2c(nn1-c1cccc(Cl)c1)CS(=O)C2` (stereo not given), the “activation” value is reported as -5.74%.
For `Cc1ccc(NC(=O)Nc2cccnc2)cc1NC(=O)Nc1cccnc1`, the “activation” value was -10.5%.
In the case of `CC(C)NC(=O)c1ccc(COc2ccc(C(C)(C)C)cc2)o1`, the “activation” value is reported as 10.7%.
In the case of `CCn1nc(C)c(CNC(=O)c2cc(COc3ccc(F)cc3Cl)on2)c1C`, the “activation” value is reported as -11.3%.
For `O=C(N/N=C/c1ccncc1)c1ccc(COc2cccc3cccnc23)cc1`, the “activation” value was 18%.
With `CCOc1cccc(/C=C/c2ccc3cccc(O)c3n2)c1OC` the “activation” value was -10.7%.
With `CC(C)c1ccc(-c2cc(C(=O)N3CCOCC3)c3cc(Br)ccc3n2)cc1` the “activation” value was -10.5%.
With `CCN(CC)CCNC(=O)CCc1c(C)nc2c(c(C)nn2-c2ccc(C)cc2)c1C` the “activation” value was 17.7%.
With `O=C1C(Cl)=C(Nc2ccccc2)C(=O)c2ccccc21` the “activation” value was 3.01%.
In the case of `CCN1CCN(c2oc(COc3ccc(Cl)cc3)nc2C#N)CC1`, the “activation” value is reported as 78.5%.
In the case of `COc1cccc(C2C(C(N)=O)=C(C)Nc3nc(CCCO)nn32)c1` (stereo not given), the “activation” value is reported as 9.02%.
For `O=C(NCc1ccccc1)c1cccnc1Sc1ccccc1`, the “activation” value was 3.76%.
With `O=C(Nc1ccc(N2CCCC2)cc1)c1ccc(Cl)cc1Cl` the “activation” value was -6.77%.
In the case of `CCOC(=O)N1CCN(C(=O)CCc2nc3sc4c(c3c(=O)[nH]2)CCCC4)CC1`, the “activation” value is reported as -5.74%.
For `CCN1CCN(CC(=O)Nc2ccc(C(C)=O)cc2)CC1`, the “activation” value was -2.46%.
With `O=C(O)c1ccc(/C=C/c2nc3ccccc3c(=O)[nH]2)cc1` the “activation” value was -12%.
In the case of `Oc1cccc(NC(=S)N=Nc2c(O)[nH]c3ccccc23)c1`, the “activation” value is reported as -13.1%.
With `CCOC(=O)CN(C(=O)CSc1nnc(COc2ccc(OC)cc2)n1CC)c1ccccc1` the “activation” value was 0%.
In the case of `Cc1cccc(C)c1NC(=O)COC(=O)c1cc(=O)c2ccccc2o1`, the “activation” value is reported as -16.9%.
